The values that follow come from the supplement of paper PMC6555819.

In one experiment the test system is RARa homodimer (NR concentration 270 nM). Put plainly: PBM binding z-score (relative to random genomic background probes); higher = stronger binding; sequences stand for … in GC…GCGATTGACAGCGTAGAATGAAGG
Summed up: (§1)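 Antibodies against each partner of ligand-free nuclear receptor dimers (one per run) detected binding on custom Agilent 4×180K protein-binding microarrays after 1 h incubation. The double-stranded probes had 34-nt variable regions carrying direct-repeat seeds, single-nucleotide variants, half-site ablations and random human genomic background sequences. Binding z-scores, from regression-normalized fluorescence, use the random background probes as reference.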
CGAACTAGGTCCTCCAGGACAGTGAATACATTGA displayed a PBM binding z-score of -0.913.
For the sequence TCAAGTAGGTTACCAATGGGGCATTCAGCTTTCT, the PBM binding z-score was 0.134.
The same measure, in the same setting: as for GCTGTTAGGTCAACTGATGGTCAGCTAAAGCTCG, the figure is 0.121.
The same measure, in the same setting: as for TCATATAGGTAAACAGGTGCAAGTCCGTAAGTTA, the figure is 1.57; as for TCTTGTAGATCAATAGAGGATAAGAAAGTGCGCT, 0.232.
Still for that read-out and setting: as for TTACCAGGGTGAAGGTCGTTGATCCCTCTGTAGA, the figure is -0.0972; as for GCTAGCAGGCCATTTTGGTCACTCAATGACGGGC, -1.3; as for CGTCCAAGGTCAATGCTAGGTCAGTGTAAGCATT, 1.32.
TATACAGCGTCAAAGGCCAGAGTACGAATGTCGA: the PBM binding z-score is -0.705.
Still for that read-out and setting: as for ATCTCGAGGTAAAGTTCAGTGAAAGATCGATAGA, the figure is 0.469.
The same measure, in the same setting: as for CATACAGGGTCAGCTAGGCCAGTGTAGGGACGGC, the figure is -0.155; as for ATATGTAGGTTATCGCGTCATTCAGTTTGCGCAT, 0.606.
The same measure, in the same setting: as for CCGACTGGGGTAAAGGTTACCATACTCAGTACGA, the figure is 0.475.
The sequence TAGCCTAGGTCATGCGGGCCAGGATAGTGTCGGC showed a PBM binding z-score of -0.855.
The same measure, in the same setting: as for CCTAGTAGGTCAAGGTCACACACGCTATAGGTAC, the figure is 2.09; as for TCGAGTAGGTTACCATTGGGGCATTCAGCTTTCT, -0.577.
Still for that read-out and setting: as for TTACCAAGGTGGGCTGAGGTCGTTGATCCAACTC, the figure is 0.0238; as for AGAATGACGTTATACGTAGATCAGGGAAGAAAGT, -0.733.

For another experiment, the system named is RARb:RXRa (NR concentration 270 nM, RXRa partner concentration 90 nM). The description is as above. Summed up: as §1
For CCTAGCAGGCCAATCTGGGTGACTCAAGGCTTGA, the PBM binding z-score was 0.0785.
The same measure, in the same setting: as for CGAACTAGGTCAGAACTGGACAGTGAAGGATGAT, the figure is 2.71.
The same measure, in the same setting: as for GGAACGAGGGCATTCGAGTTGATGGCATGGCGAT, the figure is 1.6; as for TCAGACAGGTGAAGGTAACTCCGGTACGCAGTCG, 1.1; as for CGTCCCAGGTCAATGCTAGGTCAGTGAAAGCATT, 4.37.
TCATATAGGTAAACAGGTGGAAGTCCGTAAGTTA had a PBM binding z-score of 0.625.
Still for that read-out and setting: as for CCAGACAGGTGAAAGGTAACCCAGTCTGGTACGC, the figure is 1.27.
Still for that read-out and setting: as for CTACCAAGCTGAACAAGGTCGTTGATTACTATTC, the figure is 0.523.
Same read-out and setting: as for GGAACGAGGGCGTTCGAGTTGATAGCATGGCGAT, the figure is 0.422; as for CAGCCTAGGTCTGGGCCAGTATAGGAGGAACGTT, -0.54; as for GGAGACAGGTGAAACGCAGGTAACTCAGGGTGGC, 0.904.
TAGCCTAGGTCATGGGCCGGTATACCACGCGAAC: the PBM binding z-score was determined as 3.9.
The same measure, in the same setting: as for CAAACTCGGTCACAGAGGTCAAAGTCCGTGCGTA, the figure is 4.75; as for CCTACTGCGCCACGAAAGGTCATTGATTCAGTGA, 3.86; as for GCGTACGGGTCAAAGGTTATAGCATGAATAGAAT, 4.64.
Sequence CCATACGGGTCACGAGGTTATAGCACGACGAGCG came in with a PBM binding z-score of 4.62.
On the same count and under the same terms, as for TCATATAGGTAAATGCTAGGTGAAATTCCGATCT, the figure is 0.363; as for CGAACGAGGGGATGAGTTGATAGCAAATGCCGAT, -0.301; as for GCATATAGGTGATACAAGGTGAAAGTCCGATTGT, 0.893.
The same measure, in the same setting: as for CCGACTGCGGCAAAGGTTACCATACTCAGTACGA, the figure is 1.82; as for ACTATTAGTTGTGACGAGGGCAACCGATAGGTTG, 1.06.
Still for that read-out and setting: as for TCGAGTAGGTTACCAATGGGGCATTCCGCTTTCT, the figure is 0.81; as for CGAACTAGGTCCTCCAGGACAGTGAATACATTGA, -0.0568; as for TCAAGTAGGTTACCAATGGGGCATTCAGCTTTCT, 1.27.
GCTGTTAGGTCAACTGATGGTCAGCTAAAGCTCG showed a PBM binding z-score of 4.4.
With TCATATAGGTAAACAGGTGCAAGTCCGTAAGTTA, the PBM binding z-score was 0.765.
The same measure, in the same setting: as for TCTTGTAGATCAATAGAGGATAAGAAAGTGCGCT, the figure is 0.029; as for TTACCAGGGTGAAGGTCGTTGATCCCTCTGTAGA, 1.69; as for GCTAGCAGGCCATTTTGGTCACTCAATGACGGGC, 0.0531.
Still for that read-out and setting: as for CGTCCAAGGTCAATGCTAGGTCAGTGTAAGCATT, the figure is 5.13; as for TATACAGCGTCAAAGGCCAGAGTACGAATGTCGA, 0.524.
Same read-out and setting: as for ATCTCGAGGTAAAGTTCAGTGAAAGATCGATAGA, the figure is 2.86; as for CATACAGGGTCAGCTAGGCCAGTGTAGGGACGGC, 3.98.
Consider ATATGTAGGTTATCGCGTCATTCAGTTTGCGCAT, for which the PBM binding z-score was determined as 0.976.
The sequence CCGACTGGGGTAAAGGTTACCATACTCAGTACGA registered a PBM binding z-score of 2.02.
Same read-out and setting: as for TAGCCTAGGTCATGCGGGCCAGGATAGTGTCGGC, the figure is 3.74.
CCTAGTAGGTCAAGGTCACACACGCTATAGGTAC returned a PBM binding z-score of 5.1.
As to TCGAGTAGGTTACCATTGGGGCATTCAGCTTTCT, the PBM binding z-score is 0.817.
The same measure, in the same setting: as for TTACCAAGGTGGGCTGAGGTCGTTGATCCAACTC, the figure is 0.446.
Still for that read-out and setting: as for AGAATGACGTTATACGTAGATCAGGGAAGAAAGT, the figure is -0.573.
